Measurements from PubChem BioAssay (Tox21).
Values joined by “and” are separate entries in the source; they are usually repeats but may differ in a detail not shown here. Equal entries are not always repeated. Records with an inconclusive call do not appear. Active and inactive are the calls of the source. Unless noted, calls follow the shape of the dose curve; as a rule, active = well fitted curve in the direction sought with a large enough effect in the repeat runs; inconclusive = weak or mixed curves; inactive = no such curve, though single readings can be large; an effect the other way counts as inactive or inconclusive.

Key:
[1] = qHTS assay for small molecule agonists of the p53 signaling pathway (AID 651631; calls by dose curve; also: nearly all actives have a fitted effect of over 15% in size; also: potency is read from the fitted curve at half-maximal effect)
Summary of the method: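 Read-out is beta-lactamase FRET fluorescence measured 2 h after substrate addition at room temperature, in HCT-116 cells with a p53 response element-driven reporter exposed to compounds for 16 h at 37 °C.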

[2] = qHTS assay for small molecules that induce genotoxicity in human embryonic kidney cells expressing luciferase-tagged ATAD5 (AID 651632); also: nearly all actives have a fitted effect of over 15% in size; also: potency is read from the fitted curve at half-maximal effect
Summary of the method: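 A rise in luciferase signal from ATAD5-tagged HEK293T cells marks genetic stress. Cells were exposed to compounds for 16 hr at 37C, 5% CO2, then luciferase was quantified after a 30 min room-temperature incubation with Amplite.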

[3] = qHTS assay for small molecule agonists of the p53 signaling pathway - cell viability (AID 651633; calls by dose curve; also: nearly all actives have a fitted effect of over 30% in size; also: potency is read from the fitted curve at half-maximal effect)
Summary of the method: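 Viability counter-read: CellTiter-Glo luminescence (30 min, room temperature) in the same p53RE-bla plates. These plates had been exposed to compounds for 16 h at 37 C.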

[4] = qHTS assay for small molecules that induce genotoxicity in human embryonic kidney cells expressing luciferase-tagged ATAD5 - cell viability (AID 651634; calls by dose curve; also: nearly all actives have a fitted effect of over 25% in size; also: potency is read from the fitted curve at half-maximal effect)
Summary of the method: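 Cytotoxicity counter-readout: after 15.5 hr compound treatment at 37C, live-cell protease activity in ATAD5-luciferase HEK293T cells measured by CellTiter-Fluor fluorescence, 30 min development at 37C.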

[5] = qHTS assay for small molecule disruptors of the mitochondrial membrane potential - cell viability (AID 720634; calls by dose curve; also: nearly all actives have a fitted effect of over 20% in size; also: potency is read from the fitted curve at half-maximal effect)
Summary of the method: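 Cytotoxicity was quantified from ATP content by CellTiter-Glo luminescence in the same wells as the MMP dye read-out. HepG2 (2,000 cells/well) were plated overnight and exposed to compounds for 1 hr at 37 C.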

[6] = qHTS assay to test for compound auto fluorescence at 590 nm (red) in HepG2 cells (AID 720674); also: % is scaled to controls: 0 for no effect and ±100 for the full control effect
Summary of the method: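 Red autofluorescence (Ex/Em 540/590 nm, Rose Bengal sodium equivalents) was measured in HepG2 cells, 2,000 per well in MEM plus 10% FBS, plated overnight at 37 C. Readings were taken 1 hr after adding 23 nL compound or DMSO, at 37 C and 5% CO2.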

[7] = qHTS assay to test for compound auto fluorescence at 535 nm (green) in HepG2 cells (AID 720675); also: % is scaled to controls: 0 for no effect and ±100 for the full control effect
[8] = qHTS assay to test for compound auto fluorescence at 590 nm (red) in HEK293 cells (AID 720679); also: % is scaled to controls: 0 for no effect and ±100 for the full control effect
Summary of the method: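 Red autofluorescence, HEK293 cells: 2,000 cells/well; attach 4-5 hr 37C; add 23 nL cpd or DMSO; incubate o/n 37C 5% CO2; read Ex540/Em590; Rose Bengal sodium reference.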

[9] = qHTS assay to test for compound auto fluorescence at 535 nm (green) in HEK293 cells (AID 720680); also: % is scaled to controls: 0 for no effect and ±100 for the full control effect
[10] = qHTS assay to test for compound auto fluorescence at 460 nm (blue) in HEK293 cell free culture (AID 720681); also: potency is read from the fitted curve at half-maximal effect
Summary of the method: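 Blue fluorescence (Ex 405/Em 460 nm, triamterene-equivalent) was read immediately after pin transfer of compound or DMSO into medium (DMEM, 10% FBS) without cells.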

[11] = qHTS assay to test for compound auto fluorescence at 535 nm (green) in HEK293 cell free culture (AID 720682); also: % is scaled to controls: 0 for no effect and ±100 for the full control effect
Summary of the method: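 Fluorescein serves as the green reference fluorophore; each compound's intrinsic emission at 535 nm (excitation 485 nm) is reported as an equivalent amount of that dye, measured in serum-containing DMEM without cells.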

[12] = qHTS assay to test for compound auto fluorescence at 590 nm (red) in HEK293 cell free culture (AID 720683); also: % is scaled to controls: 0 for no effect and ±100 for the full control effect
Summary of the method: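 Red-channel autofluorescence of compounds in culture medium (DMEM, 10% FBS), no cells, measured at 540/590 nm. Rose Bengal sodium is the reference fluorophore for equivalence.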

[13] = qHTS assay to test for compound auto fluorescence at 590 nm (red) in HepG2 cell free culture (AID 720684); also: % is scaled to controls: 0 for no effect and ±100 for the full control effect
Summary of the method: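 Cell-free; medium MEM + 10% FBS; compound or DMSO added by pintool; read Ex 540/Em 590 nm; Rose Bengal sodium as red reference fluorophore.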

[14] = qHTS assay to test for compound auto fluorescence at 460 nm (blue) in HepG2 cell free culture (AID 720685); also: potency is read from the fitted curve at half-maximal effect
Summary of the method: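 Cell-free plates of MEM plus 10% FBS received 23 nL compound or DMSO vehicle; blue-channel (405/460 nm) intensity scored against triamterene as reference fluorophore.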

[15] = qHTS assay to test for compound auto fluorescence at 535 nm (green) in HepG2 cell free culture (AID 720686); also: % is scaled to controls: 0 for no effect and ±100 for the full control effect
[16] = qHTS assay to test for compound auto fluorescence at 460 nm (blue) in HepG2 cells (AID 720687); also: potency is read from the fitted curve at half-maximal effect
Summary of the method: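 Blue-channel autofluorescence (Ex/Em 405/460 nm, triamterene-equivalent) was measured after 1 hr compound exposure at 37 C, 5% CO2. Cells were HepG2, plated overnight at 37 C in MEM plus 10% FBS.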

[17] = molecular target: Glucocorticoid receptor (Homo sapiens) (UniProt P04150); experiment: qHTS assay to identify small molecule agonists of the glucocorticoid receptor (GR) signaling pathway (AID 720691; active = well fitted activation curve with a large enough effect in the signal ratio in the repeat runs, not every such curve was filed as active; the % refers to the signal ratio; also: % is scaled to controls: 0 for no effect and ±100 for the full control effect); conditions: GR-bla HeLa, beta-lactamase reporter ratio, 18 h; activation: at 62.4 µM (top of the series)
Summary of the method: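 Agonist-mode qHTS in HeLa cells stably expressing a glucocorticoid-response-element beta-lactamase reporter. Fluorescence intensity read with FRET substrate (2 h, room temperature) after 18 h compound treatment at 37 C.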

[18] = molecular target: Glucocorticoid receptor (Homo sapiens) (UniProt P04150); experiment: qHTS assay to identify small molecule antagonists of the glucocorticoid receptor (GR) signaling pathway (AID 720692; active = well fitted inhibition curve with a large enough effect in the signal ratio in the repeat runs, not every such curve was filed as active; the % refers to the signal ratio; also: % is scaled to controls: 0 for no effect and ±100 for the full control effect)
Summary of the method: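 Inhibition of dexamethasone-driven (5 nM final) beta-lactamase expression was measured in GRE-reporter HeLa cells over 18 h at 37C. Fluorescence was read after 2 h with the B/G FRET substrate at room temperature.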

[19] = qHTS assay for small molecule disruptors of the mitochondrial membrane potential (AID 720635); also: potency is read from the fitted curve at half-maximal effect
Summary of the method: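 Mitochondrial membrane potential tracked with Mito-MPS dye, red aggregates (ex 540/em 590 nm) against green monomers (ex 490/em 535 nm). Compound treatment 1 hr at 37C, dye 30 min in HepG2.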

[20] = qHTS assay to test for compound auto fluorescence at 460 nm (blue) in HEK293 cells (AID 720678); also: potency is read from the fitted curve at half-maximal effect
Summary of the method: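 Intrinsic compound fluorescence is recorded in live HEK293 cultures after overnight incubation at 37C, 5% CO2, using excitation 405 nm and emission 460 nm. Values are referenced to triamterene.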
Tags tell the direction and shape of the fitted curve or compound fluorescence and quenching.

Sequence of Glucocorticoid receptor (Homo sapiens) (P04150 whole entry, looked up): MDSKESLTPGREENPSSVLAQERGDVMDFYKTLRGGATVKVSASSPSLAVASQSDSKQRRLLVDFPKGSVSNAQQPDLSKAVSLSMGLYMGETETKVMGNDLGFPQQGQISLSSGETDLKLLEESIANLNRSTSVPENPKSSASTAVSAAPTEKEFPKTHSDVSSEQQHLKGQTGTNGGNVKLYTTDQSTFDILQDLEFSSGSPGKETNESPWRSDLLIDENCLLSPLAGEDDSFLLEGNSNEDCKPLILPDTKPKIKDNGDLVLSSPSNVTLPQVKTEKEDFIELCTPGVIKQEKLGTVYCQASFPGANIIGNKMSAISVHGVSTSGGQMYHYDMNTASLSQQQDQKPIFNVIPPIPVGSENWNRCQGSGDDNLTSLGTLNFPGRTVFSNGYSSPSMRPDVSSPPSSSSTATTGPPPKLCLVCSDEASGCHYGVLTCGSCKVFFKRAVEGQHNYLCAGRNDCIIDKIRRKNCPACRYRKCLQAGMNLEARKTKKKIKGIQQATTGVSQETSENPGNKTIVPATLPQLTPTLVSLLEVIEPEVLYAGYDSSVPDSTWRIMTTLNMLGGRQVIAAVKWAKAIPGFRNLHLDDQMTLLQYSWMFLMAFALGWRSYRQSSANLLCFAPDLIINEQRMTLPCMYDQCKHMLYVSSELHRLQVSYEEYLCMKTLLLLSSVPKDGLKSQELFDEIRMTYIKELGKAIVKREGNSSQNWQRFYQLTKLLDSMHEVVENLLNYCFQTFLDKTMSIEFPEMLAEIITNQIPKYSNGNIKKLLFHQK

COCCCC/C(=N\OCCN)c1ccc(C(F)(F)F)cc1
inactive: Potency [1] | Potency [2] | Potency [3] | Potency [4] | Potency [5] | Potency [6] | Potency [7] | Potency [8] | outcome [9] | Potency [10] | outcome [11] | Potency [12] | Potency [13] | Potency [14] | Potency [15] | Potency [16] | Potency [17] | Potency [18]

N=C1N=C(N)c2cc3ccccc3cc21
active: Potency [1] 9.69 µM | Potency [2] 19.3 µM | Potency [3] 12.2 µM | Potency [19] 3.06 µM | Potency [20] 35.5 µM [fluorescent] | Potency [10] 31.6 µM | Potency [14] 28.2 µM [fluorescent] | Potency [16] 38.7 µM [fluorescent]
inactive: Potency [4] | Potency [5] | Potency [6] | Potency [7] | Potency [8] | outcome [9] | outcome [11] | Potency [12] | Potency [13] | Potency [15]

Oc1ccc(Cl)cc1Sc1cc(Cl)ccc1O
active: Potency [1] 29.8 µM | Potency [3] 26.6 µM and 54.4 µM | Potency [4] 19.3 µM | Potency [5] 9.44 µM and 13.7 µM | Potency [19] 2.11 µM and 1.53 µM
inactive: Potency [2] | Potency [6] | Potency [7] | Potency [20] | Potency [8] | outcome [9] | Potency [10] | outcome [11] | Potency [12] | Potency [13] | Potency [14] | Potency [15] | Potency [16]

O=C1C=CC(=O)N1
inactive: Potency [2] | Potency [6] | Potency [7] | Potency [20] | Potency [8] | outcome [9] | Potency [10] | outcome [11] | Potency [12] | Potency [13] | Potency [14] | Potency [15] | Potency [16]
active: Potency [1] 49.8 µM | Potency [5] 49.8 µM | Potency [19] 28 µM

O=C(Nc1cccc(Cl)c1)OCC#CCCl
active: Potency [1] 8.63 µM | Potency [3] 68.6 µM | Potency [4] 61.1 µM | Potency [19] 21.7 µM
inactive: Potency [2] | Potency [6] | Potency [7] | Potency [20] | Potency [8] | outcome [9] | Potency [10] | outcome [11] | Potency [12] | Potency [13] | Potency [14] | Potency [15] | Potency [16]

COc1cc(-c2ccc(N=C=O)c(OC)c2)ccc1N=C=O
inactive: Potency [1] | Potency [2] | Potency [3] | Potency [4] | Potency [5] | Potency [6] | Potency [7] | Potency [20] | Potency [8] | outcome [9] | Potency [10] | outcome [11] | Potency [12] | Potency [13] | Potency [14] | Potency [15] | Potency [16]

C[C@@H]1C[C@H]2[C@@H]3CCC4=CC(=O)C=C[C@]4(C)[C@@]3(Cl)[C@@H](O)C[C@]2(C)[C@@]1(OC(=O)c1ccco1)C(=O)CCl
active: Potency [19] 11.4 µM
inactive: Potency [1] | Potency [3] | Potency [4] | Potency [5] | fluorescence, relative to Rose Bengal [6] -0.134% [at 18.6 µM] | fluorescence, % of fluorescein control [7] 0.0009% [at 18.6 µM] | fluorescence, % of triamterene [20] 0.0948% [at 18.6 µM] | fluorescence, % of fluorescein [9] -0.0241% [at 18.6 µM] | fluorescence, % of fluorescent control [10] 0.0036% [at 18.6 µM] | activity change [11] -0.0517% [at 18.6 µM] | fluorescence, % of fluorescent control [12] 0.0049% [at 18.6 µM] | fluorescence, % of Rose Bengal [13] -0.333% [at 18.6 µM] | fluorescence, % of fluorescent control [14] -0.0123% [at 18.6 µM] | fluorescence, % of fluorescein control [15] -0.0158% [at 18.6 µM] | fluorescence, % of fluorescent control [16] -0.0042% [at 18.6 µM]
